Assay results: PubChem BioAssay (NCI)
Compounds without any hit were thinned out: in the full panel of roughly 83,000, 20% have a hit.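 Percent growth is the endpoint: 0 to 100 indicates growth inhibition (40 means 60% inhibition), 0 means no net growth, and negative values indicate cell death.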 A number with no mark means an inactive call. Activity calls are given as the source filed them. The calls were made as follows: active = growth percent below 10; inactive = the rest.

How the values were obtained:
Assay in all cases: NCI-60 one-dose screen, 48 h (100 = growth as untreated, 0 = no growth, -100 = all killed)
[1] = test system: HCT-15 colon; settings: 10 µM unless noted
[2] = test system: HT29 colon; settings: 10 µM unless noted
[3] = test system: SNB-75 CNS; settings: 10 µM unless noted
[4] = test system: SNB-19 CNS; settings: 10 µM unless noted
[5] = test system: U251 CNS; settings: 10 µM unless noted
[6] = test system: PC-3 prostate; settings: 10 µM unless noted
[7] = test system: UACC-62 melanoma; settings: 10 µM unless noted
[8] = test system: LOX IMVI melanoma; settings: 10 µM
[9] = test system: SK-MEL-28 melanoma; settings: 10 µM unless noted
[10] = test system: SK-MEL-2 melanoma; settings: 10 µM unless noted
[11] = test system: EKVX NSCLC; settings: 10 µM unless noted
[12] = test system: SN12C renal; settings: 10 µM unless noted
[13] = test system: UO-31 renal; settings: 10 µM unless noted
[14] = test system: TK-10 renal; settings: 10 µM unless noted
[15] = test system: ACHN renal; settings: 10 µM unless noted
[16] = test system: CAKI-1 renal; settings: 10 µM unless noted
[17] = test system: A498 renal; settings: 10 µM unless noted
[18] = test system: CCRF-CEM leukemia; settings: 10 µM unless noted
[19] = test system: SK-MEL-5 melanoma; settings: 10 µM unless noted
[20] = test system: MOLT-4 leukemia; settings: 10 µM unless noted

| SMILES | growth [1] | growth [2] | growth [3] | growth [4] | growth [5] | growth [6] | growth [7] | growth [8] | growth [9] | growth [10] | growth [11] | growth [12] | growth [13] | growth [14] | growth [15] | growth [16] | growth [17] | growth [18] | growth [19] | growth [20] |
| --- | --- | --- | --- | --- | --- | --- | --- | --- | --- | --- | --- | --- | --- | --- | --- | --- | --- | --- | --- | --- |
| O=C1Nc2ccc([N+](=O)[O-])cc2C1=Nc1ccccc1 | 92.5% | 122% | 101% | 96.6% | 106% | 94.4% | 59.7% | 97.2% | 108% | 104% | 95.9% | 89.3% | 69.4% | 111% | 78.2% | 77.2% | 116% | 103% |  |  |
| COc1ccc(C2=NN(c3ccccc3)C(c3ccc(OCc4ccccc4)c(OC)c3)C2)cc1OC (stereo not drawn) | 93.8% | 86.6% | 97.3% | 98.9% | 108% | 92.7% | 85.1% | 105% | 104% | 86.5% | 93% | 100% | 86.8% | 120% | 99.4% | 88.7% | 118% |  |  |  |
| O=C(NNc1nc2cc(F)ccc2n2c(CN3CC4CNCC4C3)ccc12)c1ccncn1 (stereo not drawn) | 28.9% | 31.7% | 49% | 22.2% | 9.87% (active) | 32.6% | -13.4% (active) | 6.59% (active) | 23.2% | 42.7% | 12.7% | 7.46% (active) | 15.6% | 29.9% | 8.07% (active) | 12.1% | 59% | 12.7% |  |  |
| O=C(NNc1nc2cc(C(F)(F)F)ccc2n2cccc12)c1cnccn1 | -49.6% (active) | 2.58% (active) | -69.4% (active) | -56.6% (active) | -95.5% (active) | -54.8% (active) | -41.1% (active) | -67% (active) | -36.8% (active) | -73.1% (active) | -83.2% (active) | -59.9% (active) | -64.6% (active) | -91.8% (active) | -97.5% (active) | -87.6% (active) | -92.7% (active) | 6.27% (active) |  |  |
| CN1CCN(c2ccc(C(=O)/C=C/c3ccc(Br)cc3)cc2)CC1 | 8.41% (active) | 6.76% (active) | 28.3% | 31.4% | -75.7% (active) | 34.4% | -9.44% (active) | -13.4% (active) | 37.7% | 85.4% | 51.8% | 13.9% | 18.8% |  | 30.8% | 30.8% | 96% | 18.2% |  |  |
| CN1CCN(c2ccc3c(c2)nc(NNC(=O)c2ncccn2)c2cccn23)CC1 | 1.47% (active) | 11.2% | -46.9% (active) | 16.5% | -38.7% (active) | 6.1% (active) | -35.1% (active) | -62.8% (active) | -27.6% (active) | -7.45% (active) | -73.2% (active) | 6.25% (active) | 1.76% (active) |  | -83.7% (active) | -80.9% (active) | -95% (active) | 7.34% (active) |  |  |
| CN(C)CCn1c2ccccc2c2nc3ccc([N+](=O)[O-])cc3nc21 | 4.65% (active) | -15.6% (active) | 47.6% | 4.08% (active) | -8.94% (active) | 19.9% |  |  |  | -10.6% (active) | 17.3% | -9.41% (active) | -47.6% (active) | -1.22% (active) | -40.8% (active) | -23.8% (active) | -41.7% (active) | 17.6% | -81% (active) | 8.56% (active) |
| COc1ccc(C(=O)/C=C/c2ccc3ccccc3c2)cc1S(N)(=O)=O | -87.1% (active) | -26.5% (active) | -15.5% (active) | -49.6% (active) | -96.3% (active) | -11.9% (active) | -55.6% (active) | -89.1% (active) | -41.5% (active) | 53.4% | -73.4% (active) | -43.7% (active) | -87.2% (active) | -82.3% (active) | -92.2% (active) | 2.11% (active) | 97.2% | 5.96% (active) |  |  |
| CN1CCN(c2ccc(C(=O)/C=C/c3cc(C(F)(F)F)cc(C(F)(F)F)c3)cc2)CC1 | -84.2% (active) | -3.47% (active) | -82.3% (active) | -85% (active) | -94.9% (active) | -26.4% (active) | -85.4% (active) | -89.7% (active) | -96.8% (active) | -86.2% (active) | -73.2% (active) | -79.8% (active) | -92.5% (active) | -88.7% (active) | -99.2% (active) | -73.7% (active) | -70% (active) | 5.57% (active) |  |  |
